# Experimental data as given in PubChem BioAssay (NCATS).
# Unmarked numbers belong to inactive results. Records with an inconclusive call do not appear. Calls of active or inactive are those of the source. Unless noted, calls follow the shape of the dose curve; as a rule, active = well fitted curve in either direction with a large enough effect (not every such curve was filed as active); inconclusive = small, poorly fitted or top-dose-only effect, or another doubt; inactive = flat fitted curve, though single readings scatter.
# Experiments:
# [1] = biological target: Lysosomal acid glucosylceramidase (Homo sapiens) (UniProt P04062); assay: Glucocerebrosidase-p2 (AID 348; in the data active = potency below about 10 µM; also: potency is read from the fitted curve at half-maximal effect); conditions: purified GBA, blue fluorogenic substrate, 40 min
# Procedure, shortened: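 Normal human glucocerebrosidase (0.2 nM) with blue fluorogenic substrate (80 uM final) in citrate/phosphate pH 5.9 with 10mM sodium taurocholate, 0.01% tween-20; 40 min RT, NaOH/glycine stop; fluorescence Ex 365/Em 440; AC50 from a titration from 0.6 nM upwards.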
# [2] = AP1 Signaling Pathway (AID 357); conditions: ME-180 AP-1-bla reporter, EGF-induced, beta-lactamase ratio, 5 h; at 7.69 µM (top of the series) unless noted;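 also: ME-180 reporter cells stimulated with EGF at its EC50 level; % is scaled to controls: 0 for no effect and ±100 for the full control effect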
# Procedure, shortened: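 Read-out was the 460nm/530nm emission ratio (excitation 405nm) after CCF4 loading for 2.5 hours at room temperature. Cells carried an AP-1-driven beta-lactamase reporter, were stimulated with EC50 EGF plus compound for 5 hours, and AC50 values came from titrations.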
# [3] = NFAT Signaling Pathway (AID 444); conditions: Jurkat NFAT-bla M1, carbachol, beta-lactamase ratio, 5 h; at 7.69 µM (top of the series) unless noted;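 also: carbachol stimulus at about its EC50 of 1 µM final; % is scaled to controls: 0 for no effect and ±100 for the full control effect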
# Procedure, shortened: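 Jurkat cells with NFAT-driven β-lactamase reporter and co-expressed M1 receptor, stimulated with carbachol (final 1 uM, ~EC50), compound titration, 5 h at 37 °C. CCF4 loaded 1 h at RT; 460/530 nm ratio gave %activity and AC50.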
# [4] = Stat Signaling Pathway (AID 446); conditions: ME-180 (cervical carcinoma) SIE beta-lactamase reporter, IL-6 stimulated, 5 h; at 7.69 µM (top of the series) unless noted;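 also: ME-180 cervical cancer cells given 40 pM IL-6 alongside compound; SIE-controlled beta-lactamase reporter measured as 460/530 nm FRET emission ratio; % is scaled to controls: 0 for no effect and ±100 for the full control effect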
# Procedure, shortened: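 Emission at 460 and 530 nm (excitation 405 nm) reports SIE-controlled beta-lactamase in ME-180 cells. Cells received compound with 40 pM IL-6 for 5 hrs at 37 C; data scaled between 300 pM IL-6 and 125 nM JAK-inhibitor controls.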
# [5] = biological target: Glucocorticoid receptor (Homo sapiens) (UniProt P04150); assay: GR-EFC Redistribution (AID 451; calls by dose curve; also: potency is read from the fitted curve at half-maximal effect); conditions: CHO-K1 GR-EFC translocation, beta-gal luminescence, 2 h
# Procedure, shortened: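 CHO-K1 cells expressing nuclear EA and GR-ED fragments of b-gal; compounds titrated up to 46 uM final, 2 h at 37 C. GR nuclear translocation read as complemented b-gal luminescence after 1 h RT detection.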
# [6] = biological target: Mitogen-activated protein kinase 10 (Mus musculus) (UniProt Q61831); assay: JNK3 AlphaScreen Assay (AID 530); conditions: JNK3 lysate, c-Jun phosphorylation; series mostly up to 11.4 µM;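 also: kinase came from lysate of stimulated human HepG2 cells; signal reports phosphorylation of biotinylated GST-cJun 1-79 at Ser73 with 10 µM ATP; % is scaled to controls: 0 for no effect and ±100 for the full control effect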
# Procedure, shortened: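 HepG2 lysate (IL-1b/TNFa pre-activated) + biotin-GST-cJun 1-79 + anti-pSer73 cJun; cpd titration, 15 min RT; ATP 10 uM start; Tris pH 7.6, MgCl2, DTT, vanadate; beads in EDTA buffer; AlphaScreen.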
# [7] = biological target: 3',5'-cyclic-AMP phosphodiesterase 4B (Homo sapiens) (UniProt Q07343); assay: qHTS Assay for Inhibitors of PDE-IV (AID 607; active = well fitted activation curve with a large enough effect in the main read-out, with a control signal flat, not every such curve was filed as active; also: % of control where 0% means no effect); conditions: HEK293 ACTOne CNG channel cells, membrane potential fluorescence; series mostly up to 22.9 µM
# Procedure, shortened: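 The readout is membrane depolarisation from a cAMP-sensing CNG channel, detected with a potential dye at ex 535/em 590. Cells were HEK293-derived (endogenous PDE-IV) at 1000 cells/well, titrated up to 22.9 uM final.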
# [8] = biological target: Glucocorticoid receptor (Homo sapiens) (UniProt P04150); assay: GR-GFP Redistribution (AID 450;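 active = compounds whose dose series gives a full or clear partial fitted curve of increased nuclear translocation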; also: potency is read from the fitted curve at half-maximal effect); conditions: U2OS GR-GFP nuclear translocation, laser cytometry, 2 h
# [9] = biological target: Cytochrome P450 2D6 (Homo sapiens) (UniProt P10635); assay: qHTS Assay for Inhibitors and Substrates of Cytochrome P450 2D6 (AID 891; active = well fitted curve in the direction sought with a large enough effect; an effect the other way counts as inactive or inconclusive; also: potency is read from the fitted curve at half-maximal effect; nearly all actives have a fitted effect of over 60% in size); conditions: recombinant CYP2D6, luciferin-ME EGE luminescence; series mostly up to 11.4 µM
# Procedure, shortened: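 Luminescent read-out of luciferin formed by 5 nM human CYP2D6 demethylating 30 uM Luciferin-ME EGE (Km level) over 60 min at room temperature after NADPH regeneration addition. Data normalized to full inhibition by 1.43 uM quinidine.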
# [10] = biological target: Cytochrome P450 3A4 (Homo sapiens) (UniProt P08684); assay: qHTS Assay for Activators of Cytochrome P450 3A4 (AID 885; active = well fitted curve in the direction sought with a large enough effect; an effect the other way counts as inactive or inconclusive; also: nearly all actives have a fitted effect of over 65% in size; also: potency is read from the fitted curve at half-maximal effect); conditions: recombinant CYP3A4, Luciferin-PPXE luminescence, 60 min; series mostly up to 11.4 µM
# Procedure, shortened: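 Activators are scored by enhanced luminescence from CYP3A4 conversion of luciferin-PPXE (25uM, equal to KM) to luciferin, after 60 min at RT with an NADPH-regenerating system.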
# [11] = biological target: Cytochrome P450 2C9 (Homo sapiens) (UniProt P11712); assay: qHTS Assay for Inhibitors and Substrates of Cytochrome P450 2C9 (AID 883; active = well fitted curve in the direction sought with a large enough effect; an effect the other way counts as inactive or inconclusive; also: nearly all actives have a fitted effect of over 60% in size; also: potency is read from the fitted curve at half-maximal effect); conditions: recombinant CYP2C9, luciferin-H luminescence, 60 min; series mostly up to 11.4 µM
# Procedure, shortened: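 Human CYP2C9 (10nM) with Luciferin-H at 100uM (its KM) in 25mM KPO4; compound preincubated 10 min at 37C, then NADPH regeneration for 60 min at 37C. Luciferin read by luminescence after detection reagent; normalized to 57uM sulphaphenazole as full inhibition.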
# [12] = biological target: Cytochrome P450 2C19 (Homo sapiens) (UniProt P33261); assay: qHTS Assay for Inhibitors and Substrates of Cytochrome P450 2C19 (AID 899; active = well fitted curve in the direction sought with a large enough effect; an effect the other way counts as inactive or inconclusive; also: potency is read from the fitted curve at half-maximal effect; nearly all actives have a fitted effect of over 60% in size); conditions: recombinant CYP2C19, luciferin-H EGE luminescence; series mostly up to 11.4 µM
# Procedure, shortened: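 5 nM human CYP2C19 with 10uM Luciferin-H EGE (at KM) in 50mM KPO4, compound preincubated 10 min at 37C, then NADPH regeneration for 60 min at 37C. Luciferin read by luminescence after detection reagent; normalized to 57uM ketoconazole as full inhibition.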
# [13] = biological target: Cytochrome P450 3A4 (Homo sapiens) (UniProt P08684); assay: qHTS Assay for Inhibitors and Substrates of Cytochrome P450 3A4 (AID 884; active = well fitted curve in the direction sought with a large enough effect; an effect the other way counts as inactive or inconclusive; also: nearly all actives have a fitted effect of over 50% in size; also: potency is read from the fitted curve at half-maximal effect); conditions: recombinant CYP3A4, Luciferin-PPXE luminescence; series mostly up to 57.1 µM
# Procedure, shortened: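 Luminescent readout of luciferin produced by CYP3A4 (20 nM) dealkylation of Luciferin-PPXE, 25 uM (its KM). NADPH-driven reaction ran 60 min at RT after 10 min compound preincubation; data scaled to 57 uM ketoconazole as 100% inhibition.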
# 3',5'-cyclic-AMP phosphodiesterase 4B (Homo sapiens), sequence (Q07343 whole entry, looked up): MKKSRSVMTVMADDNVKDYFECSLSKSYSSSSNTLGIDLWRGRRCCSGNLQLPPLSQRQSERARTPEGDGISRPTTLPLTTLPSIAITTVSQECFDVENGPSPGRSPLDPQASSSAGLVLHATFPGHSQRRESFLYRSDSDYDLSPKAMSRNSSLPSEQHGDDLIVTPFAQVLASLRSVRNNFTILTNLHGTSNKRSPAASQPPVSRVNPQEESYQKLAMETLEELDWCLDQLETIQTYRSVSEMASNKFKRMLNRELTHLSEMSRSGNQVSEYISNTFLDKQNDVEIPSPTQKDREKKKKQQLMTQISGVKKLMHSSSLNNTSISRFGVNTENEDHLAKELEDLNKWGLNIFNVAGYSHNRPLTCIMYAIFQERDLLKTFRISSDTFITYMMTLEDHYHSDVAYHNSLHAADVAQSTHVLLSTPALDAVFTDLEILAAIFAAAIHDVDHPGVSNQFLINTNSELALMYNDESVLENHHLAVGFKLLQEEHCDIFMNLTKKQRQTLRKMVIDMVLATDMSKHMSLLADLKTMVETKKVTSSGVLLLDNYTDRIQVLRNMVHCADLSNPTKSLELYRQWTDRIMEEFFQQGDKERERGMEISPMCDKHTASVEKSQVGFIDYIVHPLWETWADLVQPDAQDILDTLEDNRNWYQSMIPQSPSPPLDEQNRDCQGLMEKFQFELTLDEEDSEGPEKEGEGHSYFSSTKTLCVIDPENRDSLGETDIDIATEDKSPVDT
# Glucocorticoid receptor (Homo sapiens), sequence (P04150 whole entry, looked up, the tested form may be a part): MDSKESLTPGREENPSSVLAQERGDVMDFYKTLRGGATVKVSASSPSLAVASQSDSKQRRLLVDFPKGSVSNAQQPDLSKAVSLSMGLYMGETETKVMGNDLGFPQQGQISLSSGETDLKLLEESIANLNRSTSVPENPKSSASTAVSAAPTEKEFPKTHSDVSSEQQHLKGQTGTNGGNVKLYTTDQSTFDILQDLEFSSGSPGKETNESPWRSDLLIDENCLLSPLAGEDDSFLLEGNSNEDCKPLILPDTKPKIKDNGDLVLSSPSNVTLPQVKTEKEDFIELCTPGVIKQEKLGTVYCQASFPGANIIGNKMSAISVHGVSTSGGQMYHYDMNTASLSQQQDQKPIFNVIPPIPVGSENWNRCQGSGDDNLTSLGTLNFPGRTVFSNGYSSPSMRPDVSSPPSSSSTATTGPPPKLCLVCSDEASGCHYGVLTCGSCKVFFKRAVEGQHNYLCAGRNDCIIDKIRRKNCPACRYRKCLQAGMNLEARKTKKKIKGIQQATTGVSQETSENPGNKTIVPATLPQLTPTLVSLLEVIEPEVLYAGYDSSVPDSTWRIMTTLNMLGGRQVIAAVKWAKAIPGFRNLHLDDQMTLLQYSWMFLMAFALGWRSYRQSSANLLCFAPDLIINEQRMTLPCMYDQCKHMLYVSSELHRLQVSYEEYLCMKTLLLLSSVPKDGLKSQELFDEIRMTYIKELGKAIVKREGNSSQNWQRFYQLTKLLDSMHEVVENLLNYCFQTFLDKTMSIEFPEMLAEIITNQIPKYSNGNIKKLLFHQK
# Cytochrome P450 2C9 (Homo sapiens), sequence (P11712 whole entry, looked up): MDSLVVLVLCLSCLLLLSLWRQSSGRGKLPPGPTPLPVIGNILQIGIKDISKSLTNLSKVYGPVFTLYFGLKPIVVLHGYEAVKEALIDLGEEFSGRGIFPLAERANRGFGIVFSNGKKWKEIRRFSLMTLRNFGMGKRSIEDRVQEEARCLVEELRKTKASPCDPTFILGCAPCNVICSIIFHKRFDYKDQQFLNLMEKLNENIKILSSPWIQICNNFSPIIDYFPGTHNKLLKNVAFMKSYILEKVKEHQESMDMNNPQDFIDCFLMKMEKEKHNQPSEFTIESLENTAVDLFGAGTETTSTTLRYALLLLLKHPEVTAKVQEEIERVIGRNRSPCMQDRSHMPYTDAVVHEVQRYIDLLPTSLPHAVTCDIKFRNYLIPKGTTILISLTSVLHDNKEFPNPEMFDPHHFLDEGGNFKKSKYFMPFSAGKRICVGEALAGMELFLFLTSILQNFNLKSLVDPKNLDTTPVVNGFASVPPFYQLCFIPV
# Cytochrome P450 3A4 (Homo sapiens), sequence (P08684 whole entry, looked up): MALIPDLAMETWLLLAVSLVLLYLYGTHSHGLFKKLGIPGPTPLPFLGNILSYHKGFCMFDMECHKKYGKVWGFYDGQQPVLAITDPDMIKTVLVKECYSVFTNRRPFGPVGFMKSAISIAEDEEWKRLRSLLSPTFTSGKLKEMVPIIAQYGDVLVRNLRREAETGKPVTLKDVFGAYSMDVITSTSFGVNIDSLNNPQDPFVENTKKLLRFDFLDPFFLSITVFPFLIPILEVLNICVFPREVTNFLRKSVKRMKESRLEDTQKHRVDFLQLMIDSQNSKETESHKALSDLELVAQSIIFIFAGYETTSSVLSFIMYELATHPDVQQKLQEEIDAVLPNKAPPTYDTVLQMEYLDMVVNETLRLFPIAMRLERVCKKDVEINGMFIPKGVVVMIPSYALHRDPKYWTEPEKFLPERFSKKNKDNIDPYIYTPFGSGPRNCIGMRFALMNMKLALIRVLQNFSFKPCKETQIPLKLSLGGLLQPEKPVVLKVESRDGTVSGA
# Lysosomal acid glucosylceramidase (Homo sapiens), sequence (P04062 whole entry, looked up): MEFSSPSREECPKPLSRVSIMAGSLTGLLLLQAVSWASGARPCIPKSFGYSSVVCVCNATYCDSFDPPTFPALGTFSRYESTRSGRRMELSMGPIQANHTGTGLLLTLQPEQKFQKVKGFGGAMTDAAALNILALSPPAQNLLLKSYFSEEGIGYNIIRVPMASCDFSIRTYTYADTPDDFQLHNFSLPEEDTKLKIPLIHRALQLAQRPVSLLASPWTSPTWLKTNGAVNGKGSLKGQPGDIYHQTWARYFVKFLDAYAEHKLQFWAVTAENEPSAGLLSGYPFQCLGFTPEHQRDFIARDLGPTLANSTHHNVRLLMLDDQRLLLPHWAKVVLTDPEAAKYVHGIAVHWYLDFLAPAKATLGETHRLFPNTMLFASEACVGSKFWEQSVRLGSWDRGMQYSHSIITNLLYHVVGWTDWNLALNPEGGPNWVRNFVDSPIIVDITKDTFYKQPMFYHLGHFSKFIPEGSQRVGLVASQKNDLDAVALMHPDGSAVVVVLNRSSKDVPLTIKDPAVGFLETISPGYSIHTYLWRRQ
# Cytochrome P450 2C19 (Homo sapiens), sequence (P33261 whole entry, looked up): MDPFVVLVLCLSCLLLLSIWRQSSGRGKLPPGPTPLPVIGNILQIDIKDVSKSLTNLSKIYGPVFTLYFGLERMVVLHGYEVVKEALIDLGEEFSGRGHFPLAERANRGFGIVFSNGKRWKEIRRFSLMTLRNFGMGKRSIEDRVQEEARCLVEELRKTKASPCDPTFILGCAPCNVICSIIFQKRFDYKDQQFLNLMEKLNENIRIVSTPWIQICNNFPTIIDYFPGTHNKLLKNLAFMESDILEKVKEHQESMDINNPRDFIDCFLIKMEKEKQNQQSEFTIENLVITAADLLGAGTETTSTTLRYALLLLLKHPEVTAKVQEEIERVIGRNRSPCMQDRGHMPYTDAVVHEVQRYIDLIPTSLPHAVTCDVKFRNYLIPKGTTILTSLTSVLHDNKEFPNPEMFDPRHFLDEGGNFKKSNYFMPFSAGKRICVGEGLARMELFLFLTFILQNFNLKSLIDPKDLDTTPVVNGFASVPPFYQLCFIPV
# Cytochrome P450 2D6 (Homo sapiens), sequence (P10635 whole entry, looked up): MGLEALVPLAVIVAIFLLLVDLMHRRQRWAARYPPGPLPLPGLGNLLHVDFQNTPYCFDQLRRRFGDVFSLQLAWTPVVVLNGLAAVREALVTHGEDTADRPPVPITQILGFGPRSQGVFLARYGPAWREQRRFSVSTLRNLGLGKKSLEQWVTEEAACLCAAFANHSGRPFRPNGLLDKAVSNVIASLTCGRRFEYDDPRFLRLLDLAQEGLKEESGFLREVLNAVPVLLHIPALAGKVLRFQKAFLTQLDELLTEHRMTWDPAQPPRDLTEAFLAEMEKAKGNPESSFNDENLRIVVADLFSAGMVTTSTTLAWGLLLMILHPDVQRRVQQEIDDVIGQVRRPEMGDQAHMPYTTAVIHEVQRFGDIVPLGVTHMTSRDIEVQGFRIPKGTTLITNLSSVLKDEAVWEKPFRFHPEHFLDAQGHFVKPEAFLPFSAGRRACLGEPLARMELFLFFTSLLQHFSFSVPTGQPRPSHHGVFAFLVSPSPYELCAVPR
Structure (SMILES),Potency [1] [µM],"activity change, negative = inhibition [2] [%]","activity change, negative = inhibition [3] [%]","activity, negative = inhibition [4] [%]",Potency [5] [µM],Potency [6],Potency [7],Potency [8] [µM],Potency [9],Potency [10],Potency [11],Potency [12],Potency [13],"activity change, negative = inhibition [13]"
CO[C@@H]1/C=C\O[C@]2(C)Oc3c(C)c(O)c4c(O)c(c(CN(C)C)c(O)c4c3C2=O)NC(=O)/C(C)=C\C=C[C@@H](C)[C@@H](O)[C@H](C)[C@@H](O)[C@H](C)[C@H](OC(C)=O)[C@@H]1C,> 11.4,-3.25,17.6,-2.18,> 9.22,inactive,inactive,–,–,–,–,–,–,–
COc1ccc(C(=O)N2CCC3(CC2)CN(c2ccccc2)C3)cc1,> 11.4,-16.2,5.84,-21.3,> 46,inactive,–,–,–,–,–,–,–,–
CNC[C@@H](SC)c1ccc(O)c(O)c1,> 11.4,1.24,7.41,–,> 9.22,inactive,inactive,> 46,–,–,–,–,–,–
C(CCc1nnc2c(n1)CCCC2)Cc1nnc2c(n1)CCCC2,> 11.4,6.86,-8.87,0.257,> 9.22,inactive,inactive,–,–,–,–,–,–,–
CC(C)c1ccc2c(c1)CC[C@H]1[C@@](C)(CN)CCC[C@@]21C,> 11.4,6.87,30,11.3,–,inactive,inactive,–,1.26 µM (active),–,–,–,–,–
OC(Cc1cccnc1)(c1ccccc1)c1ccccc1,> 11.4,5.37,-25.6,-5.74,> 9.22,inactive,inactive,–,–,–,–,–,–,–
CN1CCC[C@@H]1c1cccnc1.O=C(O)c1ccccc1O.O=C([OH2+])c1ccccc1O.O=C([OH2+])c1ccccc1O.O=C([OH2+])c1ccccc1O.[Cu],> 11.4,0.0867,-1.52,12.5,–,inactive,inactive,–,–,–,–,–,–,–
O=C(O)CC(CC(=O)O)C(=O)O,> 11.4,-1.11,8.83,7.1,–,inactive,inactive,> 46,–,–,–,–,–,–
NCCNC[C@H](O)CO,> 11.4,-9.92,7.58,3.6,> 9.22,inactive,inactive,–,–,–,–,–,–,–
CCOC(=O)Cn1c(C(F)(F)F)nc2nc(Cl)c(Cl)nc21,> 11.4,6.84,-10.5,–,> 9.22,inactive,inactive,> 46,–,–,–,–,–,–
CN1CCC[C@@H]1c1cccnc1.O=C(O)c1ccccc1O.O=C([OH2+])c1ccccc1O.O=C([OH2+])c1ccccc1O.[Mn],> 11.4,10.8,-9.45,17.5,–,inactive,inactive,–,–,–,–,–,–,–
COc1ccc(C(=O)N2CCC3(CC2)CCN(c2ccccn2)CC3)cc1,> 11.4,-1.45,-26.9,-10.1,> 46,inactive,inactive,–,–,–,–,–,–,–
CC(CCc1nc2ccccc2s1)(c1ccc(O)cc1)c1ccc(O)cc1,> 11.4,7.74,1.62,–,> 9.22,inactive,inactive,> 46,–,–,–,–,–,–
CC1(C)S[C@@H]2[C@H](C(=O)O)N=C(Cc3ccccc3)N2[C@H]1C(=O)O,> 11.4,2.18,8.91,–,> 9.22,inactive,inactive,> 46,–,–,–,–,–,–
S=C1NCN2CCN(CC2)CNC(=S)C(=S)NCN2CCN(CC2)CNC1=S,> 11.4,3.32,-3.6,3.07,> 9.22,inactive,inactive,–,–,–,–,–,–,–
O=C(O)CN(CCN(CC(=O)O)CC(=O)O)CC(=O)O.[Cu],> 11.4,-4.33,0.389,6.67,–,inactive,inactive,–,–,–,–,–,–,–
O=C(O)C[C@H](Nc1ccccc1)C(=O)O,> 11.4,0.63,19.5,–,> 9.22,inactive,inactive,> 46,–,–,–,–,–,–
Cc1noc(C)c1C(=O)N1CCC2(CC1)CN(c1cccc(-c3ccccc3)c1)C2,> 11.4,-13.8,5.64,-11.6,> 46,inactive,inactive,–,–,–,–,–,–,–
COc1ccc(C(=O)N2CCC[C@@]3(CCN(c4ccccc4)C3)C2)cc1,> 11.4,-5.32,-9.66,-1.29,> 46,–,–,–,–,inactive,–,–,–,–

Structure (SMILES),Potency [1] [µM],"activity change, negative = inhibition [2] [%]","activity change, negative = inhibition [3] [%]","activity, negative = inhibition [4] [%]",Potency [5] [µM],Potency [6],Potency [7],Potency [8] [µM],Potency [9],Potency [10],Potency [11],Potency [12],Potency [13],"activity change, negative = inhibition [13]"
CC(C)c1cc(CN(C)C)c(O)c(C(C)(C)C)c1,> 11.4,1.46,-5.67,–,> 9.22,inactive,inactive,> 46,–,–,–,–,–,–
NC(=O)NCCS[C@H]1CCCC[C@@H]1O,> 11.4,3.84,3.5,–,> 9.22,inactive,–,> 46,–,–,–,–,–,–
CC(=O)[C@@]1(N=Nc2ccc(S(N)(=O)=O)cc2)CCOC1=O,> 11.4,-8.54,5.28,6.55,> 9.22,inactive,–,–,–,–,–,–,–,–
CNS(=O)(=O)c1ccccc1C(=N)c1ccccc1,> 11.4,-4.6,1.97,–,> 9.22,inactive,inactive,> 46,–,–,–,–,–,–
CN(C)CN1CSC(=S)N(CN(C)C)C1,> 11.4,-2.13,1.69,0.0184,> 9.22,inactive,inactive,–,–,–,3.16 µM (active),3.16 µM (active),–,–
C=CCSc1nc2c(N)ncnc2n1[C@@H]1O[C@H](CO)[C@@H](O)[C@@H]1O,> 11.4,4.59,2.7,-1.09,> 9.22,inactive,inactive,–,–,–,–,–,–,–
CN1CCC[C@@H]1c1cccnc1.O=C(O)c1ccccc1O.O=C([OH2+])c1ccccc1O.O=C([OH2+])c1ccccc1O.O=C([OH2+])c1ccccc1O.[Mn],> 11.4,13.3,-2.84,-11.4,–,inactive,inactive,–,–,–,–,–,–,–
O=C(O)[C@H](/C=C\c1ccccc1)c1ccccc1,> 11.4,0.652,-12,–,> 9.22,inactive,inactive,> 46,–,–,–,–,–,–
O=C(O)c1ccncc1.O=C(O)c1ccncc1.[Cl][Pt]([Cl])([Cl])[Cl],> 11.4,2.72,-19.9,–,> 9.22,inactive,inactive,> 46,–,–,–,–,–,–
COc1ccc(-n2c(=O)c(-c3cccs3)nc3cnc(Oc4ccccc4)nc32)cc1,> 11.4,-6.68,-26.9,–,> 46,inactive,inactive,> 9.22,–,–,–,–,–,–
O=C(Nc1ccc(-c2cn3ccccc3n2)cc1)c1cc(Br)ccc1O,> 11.4,-0.171,1.22,-0.935,> 9.22,inactive,inactive,–,–,–,–,–,–,–
O=C(O)c1oc(C(=O)O)c(C(=O)O)c1C(=O)O,> 11.4,10.9,7.7,–,> 9.22,inactive,inactive,> 46,–,–,–,–,–,–
OC[C@@H]1CCC[C@H](n2cnc3c(=S)nc[nH]c32)O1,> 11.4,1.32,24.8,–,> 9.22,inactive,inactive,> 46,–,–,–,–,–,–
N=C(N)SCCON1C(=O)c2ccccc2C1=O,> 11.4,5.96,-3.83,–,> 9.22,inactive,inactive,> 46,–,–,–,–,–,–
O=C1OC2(c3ccc(O)cc3Oc3cc(O)ccc32)c2c1c(-c1ccccc1)c(-c1ccccc1)c(-c1ccccc1)c2-c1ccccc1,> 11.4,-28.2,5.71,-17.7,> 9.22,inactive,inactive,–,–,–,–,–,–,–
COc1ccc(NCc2c(O)ccc3ccccc23)cc1,> 11.4,-6.4,–,-5.4,> 9.22,inactive,inactive,> 46,–,–,–,–,–,–
Nc1ccc(N(S(=O)(=O)c2ccccc2)S(=O)(=O)c2ccccc2)c(Cl)c1,> 11.4,-27.7,-14.8,–,> 9.22,inactive,–,> 46,–,inactive,3.16 µM (active),0.158 µM (active),0.0316 µM (active),–
C[C@H]1CCCC=CC2C[C@H](OC(=O)CN(C)C)C[C@@H]2[C@@H](O)/C=C\C(=O)O1 (some centres undefined),> 11.4,-7.78,29.7,–,> 9.22,inactive,inactive,> 46,–,3.98 µM (active),inactive,–,–,229% [at 11.4 µM]
